Assay outcomes from PubChem.
Most compounds without a hit are left out; they make up all but 7.9% or so of the library.
HT1080-NT tox – kills 2HG-producing HT-1080-NT fibrosarcoma cells; Potency, µM (titrated, usually from 46.1 µM), without a hit: top-dose activity, negative = less viability, usual class: cytotoxic; 360,000 tested, 1.6% active; HT-1080-NT fibrosarcoma viability, CellTiter-Glo ATP luminescence, 48 h; AID 686970;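 further: NT is the 2HG producing partner of a matched IDH1 knockdown line; 0% = DMSO-treated cells and -100% = media-only wells without cells; nearly all actives have a fitted effect of over 55% in size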
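Compounds were tested in concentration-response format on HT-1080-NT cells for 48 hours at 37 degrees C. Cell viability came from CellTiter-Glo luminescence; curves were classified by r2, response magnitude and activity.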
HT1080 IDH1KD tx – HT-1080 IDH1 knockdown cell toxicity (counter line). 360,000 tested, 2% active. Potency, µM (top dose mostly 46.1 µM), without a hit: top-dose activity, negative = toxicity, actives largely listed as cytotoxic. HT-1080 IDH1 knockdown viability, ATP luminescence, 48 h;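 further: 0% = DMSO wells and -100% = cell-free medium wells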
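Luminescent ATP read-out (CellTiter-Glo, 10 min at room temperature) after 48 h compound exposure at 37 °C gave viability of IDH1-knockdown HT-1080 cells. Activity was normalised to DMSO and cell-free wells, then fitted as concentration-response curves.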
KB-3-1 tox – kills parental KB-3-1 adenocarcinoma cells; KB-3-1 viability, CellTiter-Glo ATP luminescence, 72 h; Potency, µM (series often up to 46.1 µM), hits mostly cytotoxic; 400,000 tested, 1.4% active; AID 1347075; further: on the % scale 0 is the no-effect control and ±100 the full control effect; nearly all actives have a fitted effect of over 60% in size
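Luminescent ATP read-out (CellTiter-Glo) measures survival of drug-naive KB-3-1 cells after 72 h compound exposure at 37 °C. Titration series was screened from lowest to highest concentration, with DMSO vehicle plates as background controls.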
MCF10A rerep – DNA re-replication induction in MCF 10a cells; MCF 10A DNA re-replication, Hoechst nuclear intensity, 48 h; Potency, µM (series often up to 46.1 µM), for the others: at the top dose activity, positive = re-replication, hits mostly activators; 350,000 tested, 2.9% active; further: % of control where 0% means no effect; nearly all actives have a fitted effect of over 50% in size
KB-V1 cytotox – kills drug-selected multidrug resistant KB-V1 cells; Potency, µM (highest dose often 46.1 µM), most hits filed as cytotoxic; KB-V1 MDR cells viability, CellTiter-Glo, 72 h; 400,000 tested, 3.4% active; further: on the % scale 0 is the no-effect control and ±100 the full control effect; nearly all actives have a fitted effect of over 60% in size
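qHTS viability screen in drug-selected KB-V1 MDR cells: 72 h compound treatment at 37 degrees C, ATP luminescence end point.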
SW480 rerep – induces DNA re-replication in SW480 colon adenocarcinoma cells; SW480 DNA re-replication, Hoechst DNA content imaging, 48 h; Potency, µM (titrated, usually from 46.1 µM), without a hit: at the top dose re-replication activation, actives largely listed as activators; 340,000 tested, 1.8% active; AID 624297; further: % of control where 0% means no effect; nearly all actives have a fitted effect of over 55% in size
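Cells (250 per well) received 23 nL compound or DMSO by pin tool and were kept 48 hr at 37 C, 5% CO2. Nuclei were then stained with Hoechst for 40 min and scanned for DNA content.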
* marks the source's active call; other numbers are inactive results; i = inactive; ? = inconclusive; · = no result shown. The call rests on the fitted dose curve; in most records, active means well fitted curve in the direction sought with a large enough effect; inconclusive means small, poorly fitted or top-dose-only effect, or another doubt; inactive means no such curve, though single readings can be large; an effect the other way counts as inactive or inconclusive. Potency means the concentration at half of the fitted maximal effect.

SMILES	HT1080-NT tox	HT1080 IDH1KD tx	KB-3-1 tox	MCF10A rerep	KB-V1 cytotox	SW480 rerep
CCCCCNC(=O)c1cn(CC)c2cc(N3CCN(C)CC3)c(F)cc2c1=O	16µM*	?	i	?	i	?
CCc1ccccc1NC(=O)CNC(=O)c1cc(C2CC2)nc2c1cnn2C(C)C	12%	0%	i	13%	i	-2%
COc1ccc(CC(=O)Nc2cccc3c2CCCC3)cc1	6%	0%	i	12%	i	3%
CCN(CC)c1nc2c3c(nc4c(c3c1C#N)CC(=O)N4c1ccc(Cl)cc1)NC(C)=N2	-1%	-1%	?	9.2µM*	i	4%
Cc1ccccc1-n1cc(C(=O)c2cc(Cl)ccc2O)cc(C#N)c1=O	0%	-1%	?	-3%	15µM*	-20%
COc1ccc(-c2cc(Cl)cc3c(=O)c4ccccc4n(C)c23)cc1F	6%	16%	i	?	i	18µM*
c1ccc(-c2nc(N3CCN(c4ccccc4)CC3)nc(-n3ccnc3)n2)cc1	11µM*	?	?	7.3µM*	23µM*	?
COc1ccc(-c2nc(N=Nc3ccc(O)cc3)n[nH]2)cc1	7%	-9%	i	-4%	i	-4%
CCOC(=O)c1ccc(Nc2c(-c3ccc(OC)cc3)nc3nc[nH]n23)cc1	·	·	i	·	i	·
CC(Sc1ccc2nnc(-c3ccc(F)cc3)n2n1)C(=O)O (stereo unspecified)	-3%	-3%	i	21%	i	2%
CCS(=O)(=O)N1CCC(C(=O)NCCN2CCN(Cc3ccccc3)CC2)CC1	0%	9%	i	?	i	-12%
COc1cc(C(=O)NCCNc2nc3cc(C)ccc3cc2C#N)cc(OC)c1OC	-2%	0%	i	11%	i	0%
CCCCNc1ncnc2c1cnn2Cc1ccc(Cl)cc1	?	?	?	?	i	?
CC(C)CNS(=O)(=O)c1ccccc1C(=O)N1CCCCC1	-4%	3%	i	1%	15µM*	-5%
CCCCNCC1C(Oc2ccc(Cl)cc2)C(=O)N1c1ccccc1C (stereo unspecified)	?	23µM*	i	?	i	?
COc1ccc(/C=C2\SC(=S)N(CCCC(=O)N3CCOCC3)C2=O)cc1	-6%	-15%	23µM*	?	?	?
Oc1ccc(C=NNC(=S)Nc2ccc(F)cc2)c(O)c1	?	18µM*	?	?	i	?
Cc1ccccc1NC(=S)N(CCN(C)C)C(C)c1ccccn1 (stereo unspecified)	15%	9%	i	15%	16µM*	4%
CN(C)CC(CCC(CN(C)C)C(=O)c1ccccc1)C(=O)c1ccccc1 (stereo unspecified)	3.3µM*	5.8µM*	16µM*	?	8.2µM*	?
Cc1ccc(S(=O)(=O)N(CCO)Cc2cc3ccc(C)c(C)c3[nH]c2=O)cc1	-19%	-20%	i	14%	16µM*	0%
CC1(Cc2ccc(Cl)c(Cl)c2)C(=O)Nc2ccc(S(=O)(=O)NC3CCCCC3)cc21 (stereo unspecified)	?	?	?	·	18µM*	·
CN(C)c1ccc(Nc2ncnc3ccc(Br)cc23)cc1	-4%	-6%	i	16%	?	9%
CC(=O)Nc1ccc(NC(=O)C(C)OC(=O)c2ccc(S(=O)(=O)N3CCCCC3)cc2)cc1 (stereo unspecified)	23µM*	?	i	?	i	?
